Assay [1] can be described thus: qHTS RealTime-Glo MT Cell Viability Assay in HEK293 cells - 40 hour (AID 1224874). Further: nearly all actives have a fitted effect of over 50% in size. Further: potency means the concentration at half of the fitted maximal effect. The note with it: RealTime-Glo luminescence; max response: stronger effect = lower value. The procedure, abridged: (§1)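 600 HEK293 cells per well, dispensed already mixed with RealTime-Glo MT reagents. Compound dosing came 5 h later. The same wells were read for luminescence at 0, 8, 16, 24, 32 and 40 h of exposure at 37 C.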
(In general: Quantitative high-throughput screening tests each substance at several concentrations.)

A short description of assay [2]: A CellTox Green Cytotoxicity Assay to monitor cytotoxicity in HEK293 cells - 24 hour (AID 1224875). Further: series mostly up to about 77 µM; nearly all actives have a fitted effect of over 45% in size. The procedure, abridged: (§2)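 Dead-cell fluorescence measured kinetically: asymmetric cyanine dye, HEK293, 600 cells/well, 5 h settle, 23 nL cpd/DMSO, 37 C, reads 0–40 h every 8 h.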
Assay [3] in a line: qHTS RealTime-Glo MT Cell Viability Assay in HepG2 cells - 32 hour (AID 1224877). Further: nearly all actives have a fitted effect of over 55% in size. The procedure, abridged: (§3)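 HepG2 cells (600/well) were dispensed with RealTime-Glo reagents, incubated 5 h at 37 °C, then treated with compounds in DMSO for up to 40 h. Nonlytic NanoLuc luminescence reflecting viable cells was read at each stated time point.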
Assay [4] can be described thus: A CellTox Green Cytotoxicity Assay to monitor cytotoxicity in HepG2 cells - 24 hour (AID 1224878). Further: nearly all actives have a fitted effect of over 45% in size. Further: potency means the concentration at half of the fitted maximal effect. The procedure, abridged:
(§4)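 First, HepG2 cells (600/well) mixed with reagent were plated; second, after 5 h at 37 C they received compounds via pintool; third, fluorescence was measured at 0 h through 40 h at 8 h intervals.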

Assay [5] is described as follows: A CellTox Green Cytotoxicity Assay to monitor cytotoxicity in HepG2 cells - 40 hour (AID 1224879). Further: nearly all actives have a fitted effect of over 40% in size. Further: potency means the concentration at half of the fitted maximal effect. The procedure, abridged:
as §4

A short description of assay [6]: qHTS RealTime-Glo MT Cell Viability Assay in HEK293 cells - 0 hour (AID 1224880). Further: top concentration of the series differs between compounds; nearly all actives have a fitted effect of over 45% in size. The procedure, abridged: as §1
Assay [7] can be described thus: A CellTox Green Cytotoxicity Assay to monitor cytotoxicity in HEK293 cells - 32 hour (AID 1224881). Further: nearly all actives have a fitted effect of over 40% in size. The procedure, abridged:
as §2

Assay [8] is described as follows: A CellTox Green Cytotoxicity Assay to monitor cytotoxicity in HepG2 cells - 0 hour (AID 1224882). Further: nearly all actives have a fitted effect of over 35% in size. Summed up: as §4
Assay [9] can be described thus: A CellTox Green Cytotoxicity Assay to monitor cytotoxicity in HEK293 cells - 8 hour (AID 1224884). Further: nearly all actives have a fitted effect of over 35% in size. Summed up: as §2
Assay [10] in a line: qHTS RealTime-Glo MT Cell Viability Assay in HepG2 cells - 16 hour (AID 1224885). Further: nearly all actives have a fitted effect of over 50% in size. The procedure, abridged: as §3
Assay [11] can be described thus: qHTS RealTime-Glo MT Cell Viability Assay in HEK293 cells - 24 hour (AID 1224886). Further: top concentration of the series differs between compounds; nearly all actives have a fitted effect of over 50% in size. The procedure, abridged:
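HEK293 cells seeded with NanoLuc/prosubstrate reagent, rested 5 h at 37 C, then dosed and kept at 37 C up to 40 h. Nonlytic real-time luminescence from viable cells read at 0, 8, 16, 24, 32 and 40 h.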

The nature of assay [12]: qHTS RealTime-Glo MT Cell Viability Assay in HEK293 cells - 8 hour (AID 1224887). Further: top concentration of the series differs between compounds; nearly all actives have a fitted effect of over 50% in size. The procedure, abridged: as §1
Assay [13] in a line: A CellTox Green Cytotoxicity Assay to monitor cytotoxicity in HEK293 cells - 16 hour (AID 1224888). Further: nearly all actives have a fitted effect of over 35% in size. Summed up: as §2
Assay [14] is described as follows: qHTS RealTime-Glo MT Cell Viability Assay in HepG2 cells - 0 hour (AID 1224889). Further: nearly all actives have a fitted effect of over 50% in size. The procedure, abridged:
as §3

The nature of assay [15]: qHTS assay to identify small molecule antagonists of the estrogen receptor alpha (ER-alpha) signaling pathway using the BG1 cell line in the presence of 0.1 nM 17-beta-estradiol - cell viability counter screen (AID 1259241). Further: nearly all actives have a fitted effect of over 40% in size. The procedure, abridged:
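Cells were plated and left 24 hr, compounds in DMSO were pinned in, 17beta-estradiol was added to 0.1 nM final, and after 22 hr CellTiter-Fluor reagent was added for 30 min before fluorescence was read.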

Assay [16] in a line: qHTS assay to identify small molecule antagonists of the androgen receptor (AR) signaling pathway using the MDA cell line in the presence of 0.5 nM R1881 - cell viability counter screen (AID 1259242). Further: nearly all actives have a fitted effect of over 45% in size. Summed up:
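qHTS format. MDA-kb2 (MMTV-luc, AR/GR responsive) + cpd + 0.5 nM R1881 final, 16 hr 37C/0% CO2 → CellTiter-Fluor 30 min → fluorescence intensity.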

Assay [17] in a line: A CellTox Green Cytotoxicity Assay to monitor cytotoxicity in HepG2 cells - 8 hour (AID 1224890). Further: nearly all actives have a fitted effect of over 45% in size. Summed up: as §4
Assay [18] deals with Androgen receptor (Homo sapiens) (UniProt P10275). Put plainly: qHTS assay to identify small molecule antagonists of the androgen receptor (AR) signaling pathway using the MDA cell line in the presence of 0.5 nM R1881 (AID 1259243). Further: nearly all actives have a fitted effect of over 50% in size. Summed up:
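Antagonist mode quantitative HTS in MDA-kb2 MMTV-luciferase cells, agonist R1881 at 0.5 nM final, 16 hr exposure at 37C and 0% CO2, luminescent detection.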

A short description of assay [19]: A CellTox Green Cytotoxicity Assay to monitor cytotoxicity in HepG2 cells - 32 hour (AID 1224883). Further: nearly all actives have a fitted effect of over 50% in size. Summed up:
as §4

Several values for one entry are separate records, joined by “and”; a condition that tells them apart may be missing. Identical values can stand only once. Results filed as inconclusive are left out. Some structures have more than one record in an assay (separate samples or runs), and their calls can disagree. Activity calls are given as the source filed them. The call rests on the fitted dose curve; in most records, active means well fitted curve in the direction sought with a large enough effect in the repeat runs; inconclusive means weak or mixed curves; inactive means no such curve, though single readings can be large; an effect the other way counts as inactive or inconclusive.
On the % scale 0 is the no-effect control and ±100 the full control effect.

Androgen receptor (Homo sapiens), sequence (P10275 whole entry, looked up): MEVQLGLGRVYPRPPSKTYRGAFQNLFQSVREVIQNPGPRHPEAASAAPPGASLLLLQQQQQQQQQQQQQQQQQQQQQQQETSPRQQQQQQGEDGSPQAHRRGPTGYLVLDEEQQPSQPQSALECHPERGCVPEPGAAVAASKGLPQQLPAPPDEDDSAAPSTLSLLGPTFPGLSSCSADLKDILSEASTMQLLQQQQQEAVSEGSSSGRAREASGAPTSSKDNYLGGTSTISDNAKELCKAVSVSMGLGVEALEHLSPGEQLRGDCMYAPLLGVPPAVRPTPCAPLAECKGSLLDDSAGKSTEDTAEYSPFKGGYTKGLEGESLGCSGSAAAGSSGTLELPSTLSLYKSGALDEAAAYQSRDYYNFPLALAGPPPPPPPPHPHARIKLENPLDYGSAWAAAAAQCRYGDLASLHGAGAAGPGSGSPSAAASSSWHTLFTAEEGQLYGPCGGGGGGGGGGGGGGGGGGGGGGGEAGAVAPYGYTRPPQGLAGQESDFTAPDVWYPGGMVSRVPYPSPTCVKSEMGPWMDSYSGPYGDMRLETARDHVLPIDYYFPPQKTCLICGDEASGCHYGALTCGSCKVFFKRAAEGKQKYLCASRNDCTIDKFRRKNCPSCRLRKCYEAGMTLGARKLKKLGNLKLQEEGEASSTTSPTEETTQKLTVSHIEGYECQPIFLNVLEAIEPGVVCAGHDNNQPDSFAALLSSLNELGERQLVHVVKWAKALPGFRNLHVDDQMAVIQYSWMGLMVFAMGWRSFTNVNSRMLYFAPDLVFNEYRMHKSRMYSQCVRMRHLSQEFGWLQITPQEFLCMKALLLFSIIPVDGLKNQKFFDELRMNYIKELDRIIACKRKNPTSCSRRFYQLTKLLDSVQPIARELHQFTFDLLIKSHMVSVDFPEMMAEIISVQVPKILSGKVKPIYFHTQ

As to `O=C(O)CC(O)(CC(=O)O)C(=O)O`, the max response in assay [1] was 6.24% (inactive) and 7.96% (inactive) and 3.83% (inactive). In addition, the Potency result in [2], in assay [3], in assay [4], in [5], in assay [7] and in [8] was “inactive” throughout. Also, the Potency result in [9], in [10], in assay [11], in assay [12], in [13] and in [14] was “inactive” throughout. Moreover, the Potency result in assay [15] and in assay [16] was “inactive” throughout. Further, the compound was called inactive in assay [6].
On to `CCC(=O)C(CC(C)N(C)C)(c1ccccc1)c1ccccc1` (configuration not stated), for which the Potency in assay [1] was 24.4 µM (active); in assay [4], 39.1 µM (active) and inactive; in [5], 43.8 µM (active) and 48.6 µM (active). The Potency entry in [2], in assay [3], in [7], in [8], in assay [9] and in assay [10] was “inactive” throughout. Also, the Potency result in assay [12], in assay [13], in assay [14], in assay [17], in [15] and in [16] was “inactive” throughout. Also, the Potency result in assay [18] was “inactive”. For the same compound, the call in assay [6] was inactive.
For `N#CS`, in [1], the max response is 6.52% (inactive) [middle of 4 runs]. Also, the Potency result in [2], in assay [3], in [4], in assay [5], in assay [7] and in assay [8] was “inactive” each time. Also, the Potency result in assay [9], in assay [10], in [11], in assay [12], in assay [13] and in assay [14] was “inactive” in each case. Besides, the Potency entry in assay [15] and in assay [16] was “inactive” in each case. Moreover, the call in assay [6] was inactive.
Regarding `CCn1cc[n+](C)c1C`, the max response in assay [1] was -4.04% (inactive) and 1.14% (inactive) and -16.1% (inactive). Besides, the Potency result in [2], in assay [3], in assay [4], in assay [5], in [7] and in assay [8] was “inactive” throughout. Besides, the Potency result in assay [9], in [10], in assay [11], in assay [12], in [13] and in assay [14] was “inactive” each time. In addition, the Potency entry in [17], in [15] and in assay [16] was “inactive” throughout. Besides, the compound was classed as inactive in assay [6].
In the case of `Nc1ccccc1`, in assay [1], the max response is -1.34% (inactive) [middle of 4 runs]. Further, the Potency result in [2], in assay [3], in [4], in assay [5], in assay [7] and in assay [8] was “inactive” each time. The Potency entry in assay [9], in [10], in [11], in [12], in assay [13] and in [14] was “inactive” throughout. The Potency result in [15] and in assay [16] was “inactive” throughout. The compound was called inactive in assay [6].
As for `CC(=O)O`, the max response in assay [1] is 1.59% (inactive) [middle of 4 runs]. The Potency entry in assay [2], in assay [3], in assay [4], in assay [5], in assay [7] and in assay [8] was “inactive” throughout. The Potency result in assay [9], in assay [10], in assay [11], in [12], in assay [13] and in assay [14] was “inactive” each time. For the same compound, the Potency result in assay [15] and in assay [16] was “inactive” in each case. In addition, the compound was classed as inactive in assay [6].
In the case of `O=[N+]([O-])O`, the Potency entry in assay [2], in [3], in [4], in assay [5], in assay [7] and in [8] was “inactive” throughout. Moreover, the Potency entry in assay [9], in [10], in [11], in assay [12], in [13] and in assay [14] was “inactive” in each case. Besides, the Potency result in [17], in assay [15] and in assay [16] was “inactive” each time. The result in assay [6] was inactive.
For the compound `Nc1ccc(-c2ccc(N)cc2)cc1`, in assay [1], the max response is -0.165% (inactive) and -5.77% (inactive) and -8.89% (inactive). Also, the Potency entry in assay [2], in assay [3], in assay [4], in assay [7], in assay [8] and in assay [9] was “inactive” throughout. Moreover, the Potency result in assay [10], in assay [11], in assay [12], in [13], in [14] and in assay [15] was “inactive” in each case. The Potency result in [16] was “inactive”. In addition, the Potency in assay [5] was 48.4 µM (active) and inactive. In addition, in [6], the compound was called inactive.
Take `CCCCCCCCCCCC(=O)O`: the max response in assay [1] was 0.697% (inactive) and -0.0798% (inactive) and 0.587% (inactive). Besides, the Potency result in assay [2], in assay [3], in [4], in assay [5], in assay [7] and in assay [8] was “inactive” each time. For the same compound, the Potency entry in [19], in assay [9], in assay [10], in [11], in assay [12] and in [13] was “inactive” each time. The Potency entry in [14], in assay [15] and in assay [16] was “inactive” each time. For the same compound, the result in assay [6] was inactive.

For the origin of these results see PubChem BioAssay (Tox21).
